Inconclusive results are not listed. A number with no mark means an inactive call. Active and inactive are the calls of the source. The call rests on the fitted dose curve; in most records, active means well fitted curve in the direction sought with a large enough effect; inconclusive means small, poorly fitted or top-dose-only effect, or another doubt; inactive means no such curve, though single readings can be large; an effect the other way counts as inactive or inconclusive.

The nature of experiment [1]: qHTS of pediatric cancer cell lines to identify multiple opportunities for drug repurposing: Primary screen for SK-N-MC cells (AID 1347093).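 On activity change, negative = cytotoxic: series mostly up to about 46 µM; plate controls were DMSO neutral control for no effect and bortezomib for full effect.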 Put shortly: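 Metabolically active cells were quantified by ATP-dependent luminescence (CellTiter-Glo, 15 min at room temperature) following 48 h treatment. Cells had been plated at 500-1,000 per well and settled for 5 h beforehand.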

Experiment [2] in a line: qHTS of pediatric cancer cell lines to identify multiple opportunities for drug repurposing: Primary screen for BT-37 cells (AID 1347094).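 On activity change, negative = cytotoxic: series mostly up to about 57 µM; plate controls were DMSO for no effect and bortezomib for full effect.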 Put shortly: (§1)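 Quantitative HTS format: each compound titrated (MIPE 11 points from 0.78 nM, NPC 8 points from 0.59 nM) onto cells plated 5 hours earlier. After 48 h at 37 degrees C, CellTiter-Glo luminescence was recorded.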
Experiment [3] can be described thus: qHTS of pediatric cancer cell lines to identify multiple opportunities for drug repurposing: Primary screen for NB-EBc1 cells (AID 1347095).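 On activity change, negative = cytotoxic: plate controls were DMSO neutral control for no effect and bortezomib for full effect.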 The method, boiled down: as §1
Experiment [4] is described as follows: qHTS of pediatric cancer cell lines to identify multiple opportunities for drug repurposing: Primary screen for U-2 OS cells (AID 1347096). Further: nearly all actives have a fitted effect of over 50% in size.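 On activity change, negative = cytotoxic: plate controls were DMSO wells for no effect and bortezomib positive control wells for full effect.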 The method, boiled down:
(§2)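 Cells (500-1,000/well) rested 5 h, then received compounds for 48 h; metabolically active cells were measured by CellTiter-Glo luminescence. Final concentrations spanned up to 46 µM (MIPE, 11-point) or 0.59 nM-46 µM (NPC, 8-point) in primary screens, 11-point in follow-ups.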

A short description of experiment [5]: qHTS of pediatric cancer cell lines to identify multiple opportunities for drug repurposing: Primary screen for Saos-2 cells (AID 1347097). Further: nearly all actives have a fitted effect of over 40% in size. On activity change, negative = cytotoxic: on the % scale 0 is the no-effect control and ±100 the full control effect. The method, boiled down: as §1
Experiment [6] can be described thus: qHTS of pediatric cancer cell lines to identify multiple opportunities for drug repurposing: Primary screen for SK-N-SH cells (AID 1347098). Further: nearly all actives have a fitted effect of over 65% in size.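 On activity change, negative = cytotoxic: DMSO served as neutral control and bortezomib at 2.3 µM as positive control; on the % scale 0 is the no-effect control and ±100 the full control effect.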 Put shortly:
as §2

A short description of experiment [7]: qHTS of pediatric cancer cell lines to identify multiple opportunities for drug repurposing: Primary screen for NB1643 cells (AID 1347099). Further: nearly all actives have a fitted effect of over 50% in size.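 On activity change, negative = cytotoxic: plate controls were DMSO neutral control for no effect and bortezomib positive control for full effect.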 The method, boiled down: as §1
Experiment [8] can be described thus: qHTS of pediatric cancer cell lines to identify multiple opportunities for drug repurposing: Primary screen for LAN-5 cells (AID 1347100).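 On activity change, negative = cytotoxic: plate controls were DMSO neutral control for no effect and bortezomib positive control for full effect.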 The method, boiled down: as §2
Experiment [9] in a line: qHTS of pediatric cancer cell lines to identify multiple opportunities for drug repurposing: Primary screen for BT-12 cells (AID 1347101). Further: nearly all actives have a fitted effect of over 25% in size.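 On activity change, negative = cytotoxic: plate controls were DMSO for no effect and bortezomib positive control for full effect.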 Put shortly: as §2
Experiment [10] in a line: qHTS of pediatric cancer cell lines to identify multiple opportunities for drug repurposing: Primary screen for Rh18 cells (AID 1347102). Further: nearly all actives have a fitted effect of over 65% in size. On activity change, negative = cytotoxic: on the % scale 0 is the no-effect control and ±100 the full control effect. The method, boiled down:
as §2
Potency means the concentration at half of the fitted maximal effect.

In the case of `CN1Cc2cc(C(=O)N3CCC(C4CCNCC4)CC3)ccc2NC(CC(=O)O)C1=O` (stereo not drawn), the Potency entry in experiment [1], in experiment [2], in experiment [3], in [4], in [5] and in experiment [6] was “inactive” in each case. Moreover, the Potency entry in experiment [7], in experiment [8], in [9] and in experiment [10] was “inactive” each time.
In the case of `NC(=O)NS(=O)(=O)c1ccc(Cl)cc1`, the Potency entry in experiment [1], in [2], in experiment [3], in [4], in [5] and in [6] was “inactive” throughout. The Potency result in [7], in [8], in [9] and in experiment [10] was “inactive” throughout.
Consider `Cc1oc(=O)oc1COC(=O)[C@@H]1N2C(=O)[C@@H](NC(=O)[C@H](N)c3ccccc3)[C@H]2SC1(C)C`, for which the Potency result in [1], in experiment [2], in experiment [3], in experiment [4], in experiment [5] and in [6] was “inactive” in each case. The Potency entry in [7], in experiment [8], in [9] and in [10] was “inactive” each time.
Turning to `CC(NN)c1ccccc1` (stereo not drawn), the Potency entry in experiment [1], in experiment [2], in experiment [3], in experiment [4], in [5] and in experiment [6] was “inactive” each time. Further, the Potency entry in experiment [7], in experiment [8], in experiment [9] and in experiment [10] was “inactive” throughout.
With `COc1ccccc1OCC1CNC(=O)O1` (stereo not drawn), the Potency result in experiment [1], in experiment [2], in experiment [3], in [4], in experiment [5] and in experiment [6] was “inactive” each time. The Potency entry in experiment [7], in experiment [8] and in [9] was “inactive” in each case.
Take `C#Cc1ccc(-c2ccccc2F)cc1`: the Potency entry in experiment [1], in experiment [2], in [3], in experiment [4], in experiment [5] and in experiment [6] was “inactive” each time. The Potency result in [7], in [8], in [9] and in [10] was “inactive” in each case.
Consider `Oc1ccccc1`, for which the Potency entry in experiment [1], in [2], in [3], in experiment [4], in experiment [5] and in experiment [6] was “inactive” throughout. Besides, the Potency result in experiment [7], in experiment [8] and in [9] was “inactive” throughout.
`CCOC(=O)O[C@]1(C(=O)OCCl)CC[C@H]2[C@@H]3CCC4=CC(=O)C=C[C@]4(C)[C@H]3[C@@H](O)C[C@@]21C`: the Potency entry in experiment [1], in [2], in experiment [3], in [4], in experiment [5] and in [6] was “inactive” each time. The Potency entry in experiment [7], in experiment [8], in [9] and in experiment [10] was “inactive” throughout.
On to `CC1CN(c2cc3c(cc2F)c(=O)c(C(=O)O)cn3-c2ccc(F)cc2F)CCN1` (stereo not drawn), for which the activity change, negative = cytotoxic in experiment [1] is 32.9% [at 4.84 µM]; in experiment [2], 1.04% [at 6.03 µM]; in experiment [3], 50.8% [at 4.84 µM]; in [4], -4.99% [at 4.84 µM]; in experiment [5] it was 39.6% [at 4.84 µM]; in [6], -4.88% [at 6 µM]. The activity change, negative = cytotoxic in experiment [7] was -5.39% [at 4.84 µM]; in [8], 1.81% [at 4.84 µM]; in experiment [9] it was -6.89% [at 6.03 µM]; in experiment [10], -0.484% [at 4.84 µM].
For `CC(C(=O)O)c1ccc(/C=C2\CCCCC2=O)cc1` (stereo not drawn), the Potency entry in [1], in [2], in experiment [3], in experiment [4], in [5] and in [6] was “inactive” in each case. Besides, the Potency result in experiment [7], in experiment [8] and in experiment [9] was “inactive” in each case.
In the case of `Cc1cc2nc3ccc(=[N+](C)C)cc-3sc2cc1N`, the Potency in experiment [1] is 1.33 µM (active); in experiment [2], 17.4 µM (active); in experiment [3] it was 10.6 µM (active); in experiment [4], 21.1 µM (active); in experiment [5], 2.99 µM (active); in experiment [6], 10.9 µM (active). The Potency in experiment [7] is 5.96 µM (active); in experiment [8] it was 1.33 µM (active); in [9], 15.5 µM (active); in experiment [10], 2.99 µM (active).
For `CCc1cccc2c(CCO)c[nH]c12`, the Potency result in [1], in experiment [2], in experiment [3], in [4], in experiment [5] and in [6] was “inactive” each time. The Potency entry in [7] and in [8] was “inactive” in each case.
For `O=C(OCC1(COC(=O)c2cccnc2)CCCC(COC(=O)c2cccnc2)(COC(=O)c2cccnc2)C1O)c1cccnc1`, the Potency result in experiment [1], in experiment [2], in experiment [3], in experiment [4], in experiment [5] and in [6] was “inactive” each time. Also, the Potency result in [7], in experiment [8], in experiment [9] and in [10] was “inactive” each time.
As for `CSc1ccc(/C=C2/C(C)=C(CC(=O)O)c3cc(F)ccc32)cc1`, the Potency result in [1], in experiment [2], in experiment [3], in [4], in experiment [5] and in experiment [6] was “inactive” throughout. The Potency result in experiment [7], in experiment [8], in [9] and in experiment [10] was “inactive” each time.
`COc1ccc2nc(SCc3ncc(C)c(OC)c3C)[nH]c2c1`: the Potency entry in [1], in experiment [2], in experiment [3], in experiment [4], in experiment [5] and in experiment [6] was “inactive” throughout. For the same compound, the Potency result in experiment [7], in [8], in [9] and in experiment [10] was “inactive” in each case.
Take `Cc1c(N)cccc1C(F)(F)F`: the Potency entry in experiment [1], in [2], in [3], in experiment [4], in experiment [5] and in [6] was “inactive” each time. Further, the Potency result in experiment [7], in [8], in experiment [9] and in experiment [10] was “inactive” throughout.
On to `Cc1cnc(NS(=O)(=O)c2ccc(N)cc2)nc1`, for which the Potency result in experiment [1], in experiment [2], in experiment [3], in experiment [4], in experiment [5] and in experiment [6] was “inactive” throughout. In addition, the Potency entry in experiment [7], in [8] and in experiment [9] was “inactive” throughout.
Regarding `CCCc1ncc(C(=O)O)s1`, the Potency result in [1], in experiment [2], in [3], in experiment [4], in [5] and in [6] was “inactive” in each case. The Potency entry in experiment [7], in [8], in experiment [9] and in experiment [10] was “inactive” throughout.
As for `C[N+]1(C)CCC(OC(=O)C(O)(c2ccccc2)C2CCCC2)C1` (stereo not drawn), the Potency result in experiment [1], in experiment [2], in experiment [3], in [4], in experiment [5] and in experiment [6] was “inactive” each time. The Potency result in [7], in [8], in experiment [9] and in [10] was “inactive” throughout.
As to `COc1ccc2cc(C=O)ccc2c1`, the Potency result in experiment [1], in experiment [2], in [3], in experiment [4], in experiment [5] and in experiment [6] was “inactive” throughout. Also, the Potency result in experiment [7], in experiment [8], in experiment [9] and in experiment [10] was “inactive” throughout.
Consider `Cc1ccc(Cl)c(OCC(O)CNC(C)(C)C)c1` (stereo not drawn), for which the Potency entry in experiment [1], in experiment [2], in [3], in experiment [4], in experiment [5] and in experiment [6] was “inactive” throughout. In addition, the Potency entry in experiment [7], in experiment [8] and in experiment [9] was “inactive” each time.

The values above are taken from PubChem BioAssay (NCATS).
